Laboratory results: PubChem BioAssay (NCI)
This is part of a sample that, as a whole, favours compounds with a hit. Of some 83,000 tested, about 20% had one in any assay.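 96-well plates, one dose, 48 hours. Percent growth reported; active if below 10.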 The source made the active and inactive calls.

Columns and labels:
Experiment in all cases: NCI-60 one-dose screen, 48 h (100 = growth as untreated, 0 = no growth, -100 = all killed)
Conditions in all cases: 10 µM unless noted
[1] = tested on: DU-145 prostate
[2] = tested on: K-562 leukemia
[3] = tested on: MALME-3M melanoma
[4] = tested on: MDA-MB-231 breast
[5] = tested on: SF-268 CNS
[6] = tested on: SF-295 CNS
[7] = tested on: SF-539 CNS
[8] = tested on: M14 melanoma

Row | Structure (SMILES) | growth [1] | growth [2] | growth [3] | growth [4] | growth [5] | growth [6] | growth [7] | growth [8]
1 | C=CC[n+]1c(/C=C/C=C2\N(C)c3ccccc3C2(C)C)sc2ccc(OC)cc21 | 25.6% (inactive) | 10.3% (inactive) | 5.31% (active) | 26.1% (inactive) | 32.7% (inactive) | -17.7% (active) | 25.7% (inactive) | 23% (inactive)
2 | CC(CCCC(=O)O)c1ccoc1 (centres undefined) | 103% (inactive) | 103% (inactive) | 96.8% (inactive) | 109% (inactive) | 95.8% (inactive) | 95.4% (inactive) | 102% (inactive) | 97.2% (inactive)
3 | CSC1=C(N)C(=O)c2[nH]cc(CO)c2C1=N | -94.8% (active) | -24.1% (active) | -96.1% (active) | 2.56% (active) | -69.4% (active) | -97.1% (active) | -96.2% (active) | -83.5% (active)
4 | O=C(Nc1ccc(N=Nc2ccccc2)cc1)c1cccc2ccccc12 | 85.3% (inactive) | 21.3% (inactive) | 71.6% (inactive) | 65.9% (inactive) | 77.5% (inactive) | 57.1% (inactive) | 69% (inactive) | 37.6% (inactive)
5 | C=CC[n+]1c(/C=C2\Sc3ccccc3N2C)sc(-c2ccccc2)c1-c1ccccc1 | 23.4% (inactive) | 7.28% (active) | 4.72% (active) | 31.4% (inactive) | 32.9% (inactive) | -17.1% (active) | 20.3% (inactive) | 19.7% (inactive)
6 | CC(N)C(Cc1ccccc1)c1ccc(Cl)cc1 (centres undefined) | 110% (inactive) | 87% (inactive) | 103% (inactive) | 61.1% (inactive) | 92.2% (inactive) | 83.5% (inactive) | 90.1% (inactive) | 82.6% (inactive)
7 | O=C1CC(c2ccc3c(c2)OCO3)c2ncn(-c3ccc(Cl)cc3)c2N1 (centres undefined) | 18.3% (inactive) | 14.3% (inactive) | 62.6% (inactive) | 44.3% (inactive) | 44.4% (inactive) | 70.8% (inactive) | 1.25% (active) | -2.01% (active)
8 | ClCc1ccc(-c2ccc(Cn3cnc4nc(Cl)nc(Cl)c43)cc2)cc1 | -50% (active) | -14.4% (active) | -32.8% (active) | -21.4% (active) | 1.27% (active) | -62.5% (active) | -45% (active) | 13.1% (inactive)
9 | COc1ccc(C2OC(c3cc(-c4cc5ccccc5o4)nn3-c3ccccc3)=NN2C(C)=O)cc1 (centres undefined) | 101% (inactive) | 93.1% (inactive) | 107% (inactive) | 95.9% (inactive) | 97.7% (inactive) | 100% (inactive) | 98.6% (inactive) | 99% (inactive)
10 | CC1(O)CCC2CC3OC3(C)CCC3OC3(C)C(O)CC1C2(C)C (centres undefined) | 105% (inactive) | 119% (inactive) | 113% (inactive) | 122% (inactive) | 113% (inactive) | 52% (inactive) | 116% (inactive) | 114% (inactive)
11 | COc1cc(NCCN(CC(C)C)CC(C)C)c2ncc(C)cc2c1 | 71.4% (inactive) | 34.2% (inactive) | 66.7% (inactive) | 50.3% (inactive) | 71.1% (inactive) | 64.6% (inactive) | 97.7% (inactive) | 61% (inactive)
12 | N#Cc1c(NC(=O)c2ccco2)[n+]([O-])c2cc(F)c(F)cc2[n+]1[O-] | 76.1% (inactive) | 56.6% (inactive) | 116% (inactive) | 96.7% (inactive) | 89.7% (inactive) | 106% (inactive) | 74.8% (inactive) | 112% (inactive)
13 | C=CCC(=O)N[C@H](/C=C/C(=O)O)Cc1ccc(-c2cc(Cl)cc(Cl)c2)cc1 | 106% (inactive) | 96.7% (inactive) | 99.9% (inactive) | 97.9% (inactive) | 98.7% (inactive) | 101% (inactive) | 94.6% (inactive) | 92.2% (inactive)
